# Data reported in PubChem BioAssay (NCATS).
# Records with an inconclusive call do not appear. Entries that show only a call come without a potency. A number with no mark means an inactive call. Calls of active or inactive are those of the source. Calls follow the shape of the dose curve; as a rule, active = well fitted inhibition curve with a large enough effect; inconclusive = small, poorly fitted or top-dose-only effect; inactive = flat fitted curve, though single readings scatter.
# Experiments:
# CRL-7250 = normal cell line; assay: Cytotoxic Profiling of Annotated Libraries Using Quantitative High-Throughput Screening (AID 1296008); settings: Five cell lines viability, CellTiter-Glo ATP luminescence, 48-72 h; max response: hits give low values
# Summary of the method: (§1)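 Compounds were pin-transferred onto cells and incubated 48 or 72 hr at 37 degree Celsius, 95% humidity. CellTiter-Glo was added, plates sat 10 min at room temperature, then ATP-coupled luminescence was imaged as the viability read-out.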
# HaCat [1] = assay: as above; settings: Five cell lines viability, CellTiter-Glo ATP luminescence, 48-72 h; max response: hits give low values
# Summary of the method: as §1
# NIH3T3 = assay: as above; settings: Five cell lines viability, CellTiter-Glo ATP luminescence, 48-72 h; max response: hits give low values
# Summary of the method: as §1
# MCC-13 = assay: qHTS assay to identify novel small-molecules to repurpose for Merkel cell carcinoma treatment (AID 1296009); settings: MCC and control cell lines, CellTiter-Glo viability, 72 h; series mostly up to 46 µM
# Summary of the method: (§2)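 qHTS format: cells treated with library compounds in DMSO across 8 (NPC) or 11 (MIPE) concentrations. Readout after 72 hr at 37 degree celsius was CellTiter-Glo luminescence.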
# MCC-26 = assay: as above; settings: MCC and control cell lines, CellTiter-Glo viability, 72 h; series mostly up to 46 µM
# Summary of the method: as §2
# MKL-1 = assay: as above; settings: MCC and control cell lines, CellTiter-Glo viability, 72 h; series mostly up to 46 µM
# Summary of the method: as §2
# MKL-2 = assay: as above; settings: MCC and control cell lines, CellTiter-Glo viability, 72 h; series mostly up to 46 µM
# Summary of the method: as §2
# HACAT [2] = assay: as above; settings: MCC and control cell lines, CellTiter-Glo viability, 72 h; at 44.8 µM (top of the series) unless noted
# Summary of the method: as §2
# KB-3-1 = assay: Cytotoxic Profiling of Annotated Libraries Using Quantitative High-Throughput Screening (AID 1296008); settings: Five cell lines viability, CellTiter-Glo ATP luminescence, 48-72 h; max response: hits give low values
# Summary of the method: as §1
# P94_40 = assay: qHTS profiling for inhibitors of Plasmodium falciparum proliferation (AID 504749); settings: P. falciparum in erythrocytes, SYBR Green DNA, 72 h; series mostly up to 28.7 µM
# Summary of the method: (§3)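 Parasite proliferation within erythrocytes, 72 h exposure. Endpoint: SYBR Green I fluorescence after overnight lysis at room temperature. Controls: 0.29 uM artemisinin, DMSO.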
# PAD = assay: as above; settings: P. falciparum in erythrocytes, SYBR Green DNA, 72 h; series mostly up to 28.7 µM
# Summary of the method: as §3
# PC15 = assay: as above; settings: P. falciparum in erythrocytes, SYBR Green DNA, 72 h; series mostly up to 28.7 µM
# Summary of the method: as §3
# PC26 = assay: as above; settings: P. falciparum in erythrocytes, SYBR Green DNA, 72 h; series mostly up to 28.7 µM
# Summary of the method: as §3
# SC27B = assay: as above; settings: P. falciparum in erythrocytes, SYBR Green DNA, 72 h; series mostly up to 28.7 µM
# Summary of the method: as §3
# TAB109 = assay: as above; settings: P. falciparum in erythrocytes, SYBR Green DNA, 72 h; series mostly up to 28.7 µM
# Summary of the method: as §3
# TAB113 = assay: as above; settings: P. falciparum in erythrocytes, SYBR Green DNA, 72 h; series mostly up to 28.7 µM
# Summary of the method: as §3
# TAB165 = assay: as above; settings: P. falciparum in erythrocytes, SYBR Green DNA, 72 h; series mostly up to 28.7 µM
# Summary of the method: as §3
# Also: nearly all actives have a fitted effect of over 60% in size.
# Potency is read from the fitted curve at half-maximal effect.
structure (smiles),measurement,setting,value
O=C1Nc2ccccc2C1(c1ccc(O)cc1)c1ccc(O)cc1,Potency,CRL-7250,23.7 µM (active)
same,max response,HaCat [1],-55.1%
same,max response,NIH3T3,-21.7%
same,Potency,MCC-13,inactive
same,Potency,MCC-26,inactive
same,Potency,MKL-1,inactive
same,Potency,MKL-2,inactive
COC(=O)C1=C(C)NC(C)=C(C(=O)OCCc2ccc(N3CCN(C(c4ccccc4)c4ccccc4)CC3)cc2)C1c1cccc([N+](=O)[O-])c1 (stereo not given),max response,CRL-7250,-8.49%
same,outcome,HaCat [1],inactive
same,max response,NIH3T3,-0.486%
same,outcome,HACAT [2],inactive
same,Potency,MCC-13,inactive
same,Potency,MCC-26,inactive
same,Potency,MKL-1,inactive
same,Potency,MKL-2,inactive
O=[N+]([O-])c1ccc(-c2nc(-c3ccc(F)cc3)c(-c3ccncc3)[nH]2)cc1,outcome,CRL-7250,inactive
same,max response,HaCat [1],-22.5%
CCCc1ccc(OCC(=O)N2CCN(C(=O)COc3ccc(CCC)cc3OC)CC2)c(OC)c1,max response,CRL-7250,-1.28%
same,max response,HaCat [1],5%
same,max response,NIH3T3,0.399%
same,Potency,MCC-13,inactive
same,Potency,MCC-26,inactive
same,Potency,MKL-1,inactive
same,Potency,MKL-2,inactive
CN(C)CCOC1=Cc2ccccc2Sc2ccc(Cl)cc21,max response,CRL-7250,-2.09%
same,outcome,HaCat [1],inactive
same,max response,KB-3-1,-15.8%
same,max response,NIH3T3,-0.0906%
same,outcome,HACAT [2],inactive
same,Potency,MCC-13,inactive
same,Potency,MCC-26,inactive
same,Potency,MKL-1,inactive
CC(=O)OC/C=C(C)/C=C/C=C(C)/C=C/C1=C(C)CCCC1(C)C,max response,CRL-7250,0.956%
same,outcome,HaCat [1],inactive
same,max response,KB-3-1,-3.66%
same,max response,NIH3T3,1.83%
same,outcome,HACAT [2],inactive
same,Potency,MCC-13,inactive
same,Potency,MCC-26,inactive
same,Potency,MKL-2,3.76 µM (active)
CCCN(CCC)C(=O)C(CCC(=O)OCCCN1CCN(CCOC(=O)Cc2c(C)n(C(=O)c3ccc(Cl)cc3)c3ccc(OC)cc23)CC1)NC(=O)c1ccccc1 (stereo not given),max response,CRL-7250,-6.96%
same,max response,HaCat [1],-0.687%
same,max response,KB-3-1,-0.886%
same,max response,NIH3T3,1.41%
same,Potency,MCC-13,inactive
same,Potency,MCC-26,inactive
same,Potency,MKL-1,inactive
C/C=C(/C(=C/C)c1ccc(OC(C)=O)cc1)c1ccc(OC(C)=O)cc1,max response,CRL-7250,0.166%
same,outcome,HaCat [1],inactive
same,max response,NIH3T3,-0.599%
same,outcome,HACAT [2],inactive
same,Potency,MCC-13,inactive
same,Potency,MCC-26,inactive
same,Potency,MKL-1,inactive
same,Potency,MKL-2,inactive
O=C(OCCN1CCOCC1)c1cccnc1Nc1cccc(C(F)(F)F)c1,max response,CRL-7250,-4.59%
same,outcome,HaCat [1],inactive
same,max response,NIH3T3,-0.363%
same,outcome,HACAT [2],inactive
same,Potency,MCC-13,inactive
same,Potency,MCC-26,inactive
same,Potency,MKL-1,inactive
same,Potency,MKL-2,inactive
CC1CC(=O)NN=C1c1ccc(NCC(C)(C)NCC(O)COc2cc(Cl)ccc2C#N)cc1 (stereo not given),max response,CRL-7250,-11.5%
same,max response,HaCat [1],-12.2%
same,max response,KB-3-1,-1.42%
same,max response,NIH3T3,-20.4%
same,Potency,MCC-13,inactive
same,Potency,MCC-26,inactive
same,Potency,MKL-1,inactive
same,Potency,MKL-2,inactive
CC(C)NCCCC1(C(N)=O)c2ccccc2-c2ccccc21,outcome,CRL-7250,inactive
same,max response,HaCat [1],4.87%
same,max response,NIH3T3,-1.37%
same,Potency,MCC-13,inactive
same,Potency,MCC-26,inactive
same,Potency,MKL-1,inactive
same,Potency,MKL-2,inactive
CO/N=C(/C(=O)N[C@@H]1C(=O)N2C(C(=O)O)=C(Cn3nnc(C)n3)CS[C@H]12)c1csc(N)n1,max response,CRL-7250,4.76%
same,max response,HaCat [1],-1.44%
same,outcome,KB-3-1,inactive
same,max response,NIH3T3,2.67%
same,Potency,MCC-13,inactive
same,Potency,MCC-26,inactive
same,Potency,MKL-1,inactive
same,Potency,MKL-2,inactive
Cc1nc(C2CCCCC2)c(-c2ccc(S(N)(=O)=O)c(F)c2)o1,max response,CRL-7250,-4.52%
same,outcome,HaCat [1],inactive
same,max response,NIH3T3,-12.8%
same,outcome,HACAT [2],inactive
same,Potency,MCC-13,inactive
same,Potency,MCC-26,inactive
same,Potency,MKL-1,inactive
same,Potency,MKL-2,inactive
CCCCCCCCCCCCCCCC[n+]1ccccc1,Potency,P94_40,8.91 µM (active)
same,Potency,PAD,12.6 µM (active)
same,Potency,PC15,10 µM (active)
same,Potency,PC26,12 µM (active)
same,Potency,SC27B,10 µM (active)
same,Potency,TAB109,8.91 µM (active)
same,Potency,TAB113,5.01 µM (active)
same,Potency,TAB165,4.47 µM (active)
same,Potency,CRL-7250,1.5 µM (active)
same,Potency,HaCat [1],5.96 µM (active)
same,Potency,KB-3-1,14.6 µM (active)
same,Potency,NIH3T3,16.8 µM (active)
same,Potency,MCC-13,11.9 µM (active)
same,Potency,MKL-1,0.841 µM (active)
same,Potency,MKL-2,0.422 µM (active)
Cc1nn(-c2ccccc2)c(C)c1/C=N/N1CCN(Cc2ccccc2)CC1,max response,CRL-7250,4.78%
same,max response,HaCat [1],-14.9%
same,max response,KB-3-1,8.96%
same,max response,NIH3T3,3.85%
CCCC(=O)O[C@]1(C(=O)CCl)[C@@H](C)C[C@H]2[C@@H]3CCC4=CC(=O)C=C[C@]4(C)[C@@]3(F)C(=O)C[C@@]21C,max response,CRL-7250,-8.55%
same,max response,HaCat [1],-2.69%
same,max response,NIH3T3,-3.48%
same,Potency,MCC-13,inactive
same,Potency,MCC-26,inactive
CC[N+](CC)(CC)CCOC(=O)C(C1CCCC1)C1CCCC1,outcome,CRL-7250,inactive
same,max response,HaCat [1],-3.44%
same,max response,KB-3-1,9.62%
same,max response,NIH3T3,-5.66%
same,Potency,MCC-13,inactive
same,Potency,MKL-1,11.9 µM (active)
same,Potency,MKL-2,5.96 µM (active)
